Inconclusive results are not listed. Active and inactive are the calls of the source. Unless noted, calls follow the shape of the dose curve; as a rule, active = well fitted curve in the direction sought with a large enough effect; inconclusive = small, poorly fitted or top-dose-only effect, or another doubt; inactive = no such curve, though single readings can be large; an effect the other way counts as inactive or inconclusive.
Assays:
[1] = molecular target: Lysosomal acid glucosylceramidase (Homo sapiens) (UniProt P04062); experiment: Glucocerebrosidase-p2 (AID 348; in the data active = potency below about 10 µM; also: potency is read from the fitted curve at half-maximal effect); details: purified GBA, blue fluorogenic substrate, 40 min
How it was run: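 Normal human glucocerebrosidase (0.2 nM) with blue fluorogenic substrate (80 uM final) in citrate/phosphate pH 5.9 with 10mM sodium taurocholate, 0.01% tween-20; 40 min RT, NaOH/glycine stop; fluorescence Ex 365/Em 440; AC50 from a titration from 0.6 nM upwards.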

[2] = AP1 Signaling Pathway (AID 357; active = well fitted curve in either direction with a large enough effect, not every such curve was filed as active; also: % is scaled to controls: 0 for no effect and ±100 for the full control effect); details: ME-180 AP-1-bla reporter, EGF-induced, beta-lactamase ratio, 5 h; at 7.69 µM (top of the series) unless noted
How it was run: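 Beta-lactamase reporter under AP-1 response element, ME-180 background. Stimulus: EC50 EGF. Compound exposure 5 h, 37 °C. Detection: CCF4, 2.5 h RT, 460/530 nm. Values: AC50 from titration.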

[3] = molecular target: Cytochrome P450 1A2 (Homo sapiens) (UniProt P05177); experiment: p450-cyp1a2 (AID 410; calls by dose curve; also: potency is read from the fitted curve at half-maximal effect); details: recombinant CYP1A2, luciferin-ME demethylation, luminescence; series mostly up to 57 µM
How it was run: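 Read-out is luminescence from luciferin produced by CYP1A2 demethylation of Luciferin-ME (100uM, at Km). Detection reagent stopped the 60 min NADPH-dependent reaction; signals were normalized to 57 uM furafylline.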

[4] = NFAT Signaling Pathway (AID 444; active = well fitted curve in either direction with a large enough effect, not every such curve was filed as active;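 also: carbachol stimulus at about its EC50 of 1 µM final; % is scaled to controls: 0 for no effect and ±100 for the full control effect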); details: Jurkat NFAT-bla M1, carbachol, beta-lactamase ratio, 5 h; at 7.69 µM (top of the series) unless noted
How it was run: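 Jurkat cells with NFAT-driven β-lactamase reporter and co-expressed M1 receptor, stimulated with carbachol (final 1 uM, ~EC50), compound titration, 5 h at 37 °C. CCF4 loaded 1 h at RT; 460/530 nm ratio gave %activity and AC50.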

[5] = Stat Signaling Pathway (AID 446; active = well fitted curve in either direction with a large enough effect, not every such curve was filed as active;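 also: ME-180 cervical cancer cells given 40 pM IL-6 alongside compound; SIE-controlled beta-lactamase reporter measured as 460/530 nm FRET emission ratio; % is scaled to controls: 0 for no effect and ±100 for the full control effect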); details: ME-180 SIE beta-lactamase reporter, IL-6 stimulated, 5 h; at 7.69 µM (top of the series) unless noted
How it was run: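 FRET read-out (405 nm excitation, 460/530 nm emission) of a beta-lactamase reporter under a STAT-inducible element in ME-180 cervical carcinoma cells. Cells with compound receive 40 pM IL-6 for 5 h. Values are normalised to AC90 stimulation and AC90 JAK-inhibitor controls.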

[6] = molecular target: Glucocorticoid receptor (Homo sapiens) (UniProt P04150); experiment: GR-GFP Redistribution (AID 450;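 active = compounds whose dose series gives a full or clear partial fitted curve of increased nuclear translocation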; also: potency is read from the fitted curve at half-maximal effect); details: U2OS GR-GFP nuclear translocation, laser cytometry, 2 h
[7] = molecular target: Glucocorticoid receptor (Homo sapiens) (UniProt P04150); experiment: GR-EFC Redistribution (AID 451; calls by dose curve; also: potency is read from the fitted curve at half-maximal effect); details: CHO-K1 GR-EFC translocation, beta-gal luminescence, 2 h
How it was run: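 CHO-K1 cells expressing nuclear EA and GR-ED fragments of b-gal; compounds titrated up to 46 uM final, 2 h at 37 C. GR nuclear translocation read as complemented b-gal luminescence after 1 h RT detection.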

[8] = molecular target: Mitogen-activated protein kinase 10 (Mus musculus) (UniProt Q61831); experiment: JNK3 AlphaScreen Assay (AID 530; active = well fitted curve in either direction with a large enough effect, not every such curve was filed as active;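 also: kinase came from lysate of stimulated human HepG2 cells; signal reports phosphorylation of biotinylated GST-cJun 1-79 at Ser73 with 10 µM ATP; % is scaled to controls: 0 for no effect and ±100 for the full control effect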); details: JNK3 lysate, c-Jun phosphorylation; series mostly up to 57.1 µM
How it was run: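 HepG2 lysate (IL-1b/TNFa pre-activated) + biotin-GST-cJun 1-79 + anti-pSer73 cJun; cpd titration, 15 min RT; ATP 10 uM start; Tris pH 7.6, MgCl2, DTT, vanadate; beads in EDTA buffer; AlphaScreen.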

[9] = molecular target: Cytochrome P450 2C9 (Homo sapiens) (UniProt P11712); experiment: qHTS Assay for Inhibitors and Substrates of Cytochrome P450 2C9 (AID 883); details: recombinant CYP2C9, luciferin-H luminescence, 60 min; series mostly up to 57.1 µM; also: potency is read from the fitted curve at half-maximal effect; nearly all actives have a fitted effect of over 60% in size
How it was run: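 Human CYP2C9 (10nM) with Luciferin-H at 100uM (its KM) in 25mM KPO4; compound preincubated 10 min at 37C, then NADPH regeneration for 60 min at 37C. Luciferin read by luminescence after detection reagent; normalized to 57uM sulphaphenazole as full inhibition.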

[10] = molecular target: Cytochrome P450 3A4 (Homo sapiens) (UniProt P08684); experiment: qHTS Assay for Inhibitors and Substrates of Cytochrome P450 3A4 (AID 884); details: recombinant CYP3A4, Luciferin-PPXE luminescence; series mostly up to 57.1 µM; also: potency is read from the fitted curve at half-maximal effect; nearly all actives have a fitted effect of over 50% in size
How it was run: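 Luminescent readout of luciferin produced by CYP3A4 (20 nM) dealkylation of Luciferin-PPXE, 25 uM (its KM). NADPH-driven reaction ran 60 min at RT after 10 min compound preincubation; data scaled to 57 uM ketoconazole as 100% inhibition.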

[11] = molecular target: Cytochrome P450 3A4 (Homo sapiens) (UniProt P08684); experiment: qHTS Assay for Activators of Cytochrome P450 3A4 (AID 885); details: recombinant CYP3A4, Luciferin-PPXE luminescence, 60 min; series mostly up to 57.1 µM; also: nearly all actives have a fitted effect of over 65% in size
How it was run: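 Luminescent readout of luciferin formed from 25 uM Luciferin-PPXE (KM level) by 20 nM CYP3A4 in 200 mM KPO4, with 60 min NADPH-driven reaction at room temperature after 10 min compound exposure. Ketoconazole (57 uM) defined 100% inhibition.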

[12] = molecular target: Cytochrome P450 2C19 (Homo sapiens) (UniProt P33261); experiment: qHTS Assay for Inhibitors and Substrates of Cytochrome P450 2C19 (AID 899); details: recombinant CYP2C19, luciferin-H EGE luminescence; series mostly up to 57.1 µM; also: potency is read from the fitted curve at half-maximal effect; nearly all actives have a fitted effect of over 60% in size
How it was run: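 5 nM human CYP2C19 with 10uM Luciferin-H EGE (at KM) in 50mM KPO4, compound preincubated 10 min at 37C, then NADPH regeneration for 60 min at 37C. Luciferin read by luminescence after detection reagent; normalized to 57uM ketoconazole as full inhibition.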

[13] = molecular target: Dual specificity protein kinase CLK4 (Homo sapiens) (UniProt Q9HAZ1); experiment: qHTS Assay for Inhibitors of CDC-like Kinase 4 (Kinase-Glo Assay) (AID 1770); details: recombinant Clk4, Kinase-Glo ATP depletion luminescence; series mostly up to 66.7 µM; also: nearly all actives have a fitted effect of over 65% in size; also: potency is read from the fitted curve at half-maximal effect
How it was run: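 Luminescent ATP-depletion read-out (Kinase-Glo) after 4.5 h room-temperature reaction of Clk4 (25 nM final) with RS peptide (100 uM) and ATP (1 uM), pH 7.5 Tris buffer with MgCl2 and DTT.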

[14] = molecular target: Dual specificity protein kinase CLK4 (Homo sapiens) (UniProt Q9HAZ1); experiment: qHTS Assay for Inhibitors of CDC-like Kinase 4 (ADP-Glo Assay) (AID 1771); details: recombinant CLK4, ADP-Glo luminescence; series mostly up to 80 µM; also: nearly all actives have a fitted effect of over 70% in size; also: potency is read from the fitted curve at half-maximal effect
How it was run: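 In this ADP-Glo format, 1 uM ATP and 100 uM RS peptide served as substrates for 25 nM Clk4 in Mg2+/EGTA/DTT/Triton buffer; reactions ran 1 hr at room temperature before luminescent ADP quantification.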

[15] = molecular target: Ubiquitin carboxyl-terminal hydrolase 1 (Homo sapiens) (UniProt O94782); experiment: Inhibitors of USP1/UAF1: Pilot qHTS (AID 504865); details: purified USP1/UAF1, Ub-rhodamine cleavage fluorescence; series mostly up to 54.9 µM;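 also: rhodamine fluorescence freed from ubiquitin-rhodamine substrate followed over time; top concentration of the series differs between compounds; % is scaled to controls: 0 for no effect and ±100 for the full control effect; nearly all actives have a fitted effect of over 35% in size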
How it was run: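 Deubiquitinase activity followed as kinetic rhodamine fluorescence release from 150 nM Ub-Rho. 1 nM USP1/UAF1 with compound, after 15 min room-temperature preincubation, in HEPES pH 7.8 buffer containing TCEP, EDTA, BSA and Tween-20.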

[16] = Primary qHTS for small molecule stabilizers of the endoplasmic reticulum resident proteome: Secreted ER Calcium Modulated Protein (SERCaMP) assay (AID 1508630); details: SH-SY5Y GLuc-SERCaMP (Gaussia luciferase released on ER calcium loss) secretion, thapsigargin, luminescence; series mostly up to 38.4 µM; also: % is scaled to controls: 0 for no effect and ±100 for the full control effect
How it was run: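 The SH-SY5Y reporter protocol was run at 3 concentrations up to 38.3 uM (primary) or 11 concentrations (follow-up): 16 h compound, 100 nM thapsigargin for 4 h, then extracellular luciferase luminescence.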

[17] = molecular target: 3',5'-cyclic-AMP phosphodiesterase 4B (Homo sapiens) (UniProt Q07343); experiment: qHTS Assay for Inhibitors of PDE-IV (AID 607; active = well fitted activation curve with a large enough effect in the main read-out, with a control signal flat, not every such curve was filed as active; also: % of control where 0% means no effect); details: HEK293 ACTOne CNG channel cells, membrane potential fluorescence; series mostly up to 22.9 µM
How it was run: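 Cell-based read-out of cAMP via a modified cyclic nucleotide-gated channel and membrane potential dye (535/590 nm) in HEK293 cells expressing PDE4 endogenously. Compounds tested up to 22.9 uM final; 100 uM RO 20-1724 reference.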

[18] = qHTS Assay for Identification of Small Molecule Agonists for Hypoxia Response Element Signaling Pathway (AID 914; active = well fitted activation curve with a large enough effect in the signal ratio, with a control signal flat, not every such curve was filed as active; the % refers to the signal ratio; also: % of control where 0% means no effect); details: ME-180 HRE-bla reporter, beta-lactamase ratio, CoCl2, 17 h; activation: hits give high values
How it was run: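 ME-180 cells carrying an HRE-driven beta-lactamase reporter were treated with compounds in a titration series plus an EC50 level of CoCl2 for 17 h at 37 degrees Celsius; CCF4 readout as the 460nm/530nm ratio gave AC50 values.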

Ubiquitin carboxyl-terminal hydrolase 1 (Homo sapiens), sequence (O94782 whole entry, looked up): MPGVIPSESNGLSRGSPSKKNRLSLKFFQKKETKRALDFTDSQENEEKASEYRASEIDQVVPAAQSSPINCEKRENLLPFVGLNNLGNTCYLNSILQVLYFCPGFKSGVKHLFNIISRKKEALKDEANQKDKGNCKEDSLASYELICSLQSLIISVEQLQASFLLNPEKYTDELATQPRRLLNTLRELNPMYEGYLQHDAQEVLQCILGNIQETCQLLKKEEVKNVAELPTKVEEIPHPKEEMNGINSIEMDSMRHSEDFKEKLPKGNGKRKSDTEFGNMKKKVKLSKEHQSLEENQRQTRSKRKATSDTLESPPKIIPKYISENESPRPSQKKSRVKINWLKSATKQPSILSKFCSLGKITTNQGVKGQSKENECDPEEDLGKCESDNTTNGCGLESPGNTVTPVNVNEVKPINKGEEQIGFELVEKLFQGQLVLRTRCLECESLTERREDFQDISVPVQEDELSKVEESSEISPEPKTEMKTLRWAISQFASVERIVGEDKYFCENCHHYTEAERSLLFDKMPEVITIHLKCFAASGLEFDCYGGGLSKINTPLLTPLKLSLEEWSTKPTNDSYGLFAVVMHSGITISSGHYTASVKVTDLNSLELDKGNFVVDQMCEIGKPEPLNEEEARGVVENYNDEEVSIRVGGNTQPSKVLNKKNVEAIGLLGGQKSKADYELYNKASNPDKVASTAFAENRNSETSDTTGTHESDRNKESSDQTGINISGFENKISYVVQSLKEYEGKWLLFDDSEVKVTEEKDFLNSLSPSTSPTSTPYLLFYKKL
Dual specificity protein kinase CLK4 (Homo sapiens), sequence (Q9HAZ1 whole entry, looked up): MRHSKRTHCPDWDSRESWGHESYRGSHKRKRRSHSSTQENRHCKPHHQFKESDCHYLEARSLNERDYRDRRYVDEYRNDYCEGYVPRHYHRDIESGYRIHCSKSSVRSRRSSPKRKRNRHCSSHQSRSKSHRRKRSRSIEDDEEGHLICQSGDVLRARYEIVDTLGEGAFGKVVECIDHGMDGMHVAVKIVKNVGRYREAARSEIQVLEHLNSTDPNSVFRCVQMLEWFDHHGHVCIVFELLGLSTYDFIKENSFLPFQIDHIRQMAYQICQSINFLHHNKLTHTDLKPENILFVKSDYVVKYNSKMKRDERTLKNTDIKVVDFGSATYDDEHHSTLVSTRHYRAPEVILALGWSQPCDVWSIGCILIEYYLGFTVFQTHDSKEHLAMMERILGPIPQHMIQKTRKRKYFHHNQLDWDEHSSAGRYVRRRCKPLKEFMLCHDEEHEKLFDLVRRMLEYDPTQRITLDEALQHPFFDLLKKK
Cytochrome P450 3A4 (Homo sapiens), sequence (P08684 whole entry, looked up): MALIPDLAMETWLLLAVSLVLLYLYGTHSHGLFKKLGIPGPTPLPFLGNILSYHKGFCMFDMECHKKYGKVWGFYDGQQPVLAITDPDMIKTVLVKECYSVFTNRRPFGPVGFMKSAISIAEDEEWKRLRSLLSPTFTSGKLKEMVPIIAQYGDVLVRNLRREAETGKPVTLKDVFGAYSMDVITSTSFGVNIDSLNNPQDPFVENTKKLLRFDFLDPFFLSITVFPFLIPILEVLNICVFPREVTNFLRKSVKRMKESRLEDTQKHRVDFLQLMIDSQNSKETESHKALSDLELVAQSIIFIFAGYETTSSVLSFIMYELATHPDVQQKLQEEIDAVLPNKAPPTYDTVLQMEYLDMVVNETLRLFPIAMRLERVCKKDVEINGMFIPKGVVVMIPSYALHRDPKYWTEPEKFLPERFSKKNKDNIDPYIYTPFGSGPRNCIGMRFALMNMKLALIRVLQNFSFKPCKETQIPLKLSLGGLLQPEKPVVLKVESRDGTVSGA
Lysosomal acid glucosylceramidase (Homo sapiens), sequence (P04062 whole entry, looked up): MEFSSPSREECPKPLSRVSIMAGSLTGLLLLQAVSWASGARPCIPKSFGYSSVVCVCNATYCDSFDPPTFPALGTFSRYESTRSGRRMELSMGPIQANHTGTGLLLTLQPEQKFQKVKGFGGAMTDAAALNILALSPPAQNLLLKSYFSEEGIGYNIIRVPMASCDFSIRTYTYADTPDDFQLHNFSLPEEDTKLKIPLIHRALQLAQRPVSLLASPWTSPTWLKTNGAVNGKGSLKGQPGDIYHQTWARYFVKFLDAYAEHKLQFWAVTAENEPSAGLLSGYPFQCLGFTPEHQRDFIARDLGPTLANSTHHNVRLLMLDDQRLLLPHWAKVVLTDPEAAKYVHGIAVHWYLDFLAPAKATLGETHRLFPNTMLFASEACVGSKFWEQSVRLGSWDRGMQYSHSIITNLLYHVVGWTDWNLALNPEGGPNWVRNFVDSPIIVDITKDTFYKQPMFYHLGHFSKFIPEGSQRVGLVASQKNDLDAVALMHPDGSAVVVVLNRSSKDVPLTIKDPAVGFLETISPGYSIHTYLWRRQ
Cytochrome P450 1A2 (Homo sapiens), sequence (P05177 whole entry, looked up): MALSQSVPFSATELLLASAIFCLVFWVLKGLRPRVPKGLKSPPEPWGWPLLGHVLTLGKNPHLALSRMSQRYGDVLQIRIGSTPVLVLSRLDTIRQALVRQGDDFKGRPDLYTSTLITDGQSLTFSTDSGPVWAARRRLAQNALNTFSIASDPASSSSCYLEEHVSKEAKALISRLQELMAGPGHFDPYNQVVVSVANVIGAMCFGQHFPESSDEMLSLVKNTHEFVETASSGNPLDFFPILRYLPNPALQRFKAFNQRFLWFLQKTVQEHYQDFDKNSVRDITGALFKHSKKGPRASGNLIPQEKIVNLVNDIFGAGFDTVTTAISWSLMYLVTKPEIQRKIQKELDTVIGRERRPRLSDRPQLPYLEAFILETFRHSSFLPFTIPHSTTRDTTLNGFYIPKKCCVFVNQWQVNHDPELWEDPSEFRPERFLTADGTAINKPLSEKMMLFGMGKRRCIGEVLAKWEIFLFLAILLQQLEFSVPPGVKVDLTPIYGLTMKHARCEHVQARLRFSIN
3',5'-cyclic-AMP phosphodiesterase 4B (Homo sapiens), sequence (Q07343 whole entry, looked up): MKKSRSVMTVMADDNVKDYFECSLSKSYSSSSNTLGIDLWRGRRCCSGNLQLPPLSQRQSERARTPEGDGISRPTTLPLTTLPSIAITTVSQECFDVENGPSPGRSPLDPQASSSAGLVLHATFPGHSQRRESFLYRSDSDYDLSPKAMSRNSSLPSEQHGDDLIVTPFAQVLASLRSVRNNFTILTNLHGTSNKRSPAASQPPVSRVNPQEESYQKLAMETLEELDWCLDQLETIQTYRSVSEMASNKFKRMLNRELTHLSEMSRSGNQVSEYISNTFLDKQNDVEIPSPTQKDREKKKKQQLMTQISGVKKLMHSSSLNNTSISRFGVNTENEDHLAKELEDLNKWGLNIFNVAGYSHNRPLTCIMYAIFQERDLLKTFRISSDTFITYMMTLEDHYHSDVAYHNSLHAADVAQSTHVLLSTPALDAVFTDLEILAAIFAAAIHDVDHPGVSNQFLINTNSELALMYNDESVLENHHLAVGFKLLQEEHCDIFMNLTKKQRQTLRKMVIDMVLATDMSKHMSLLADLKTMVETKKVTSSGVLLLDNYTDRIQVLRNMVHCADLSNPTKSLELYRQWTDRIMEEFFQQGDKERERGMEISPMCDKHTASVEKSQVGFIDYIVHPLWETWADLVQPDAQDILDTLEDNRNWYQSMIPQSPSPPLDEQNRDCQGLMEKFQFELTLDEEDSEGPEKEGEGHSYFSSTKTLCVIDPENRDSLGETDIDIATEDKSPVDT
Glucocorticoid receptor (Homo sapiens), sequence (P04150 whole entry, looked up, the tested form may be a part): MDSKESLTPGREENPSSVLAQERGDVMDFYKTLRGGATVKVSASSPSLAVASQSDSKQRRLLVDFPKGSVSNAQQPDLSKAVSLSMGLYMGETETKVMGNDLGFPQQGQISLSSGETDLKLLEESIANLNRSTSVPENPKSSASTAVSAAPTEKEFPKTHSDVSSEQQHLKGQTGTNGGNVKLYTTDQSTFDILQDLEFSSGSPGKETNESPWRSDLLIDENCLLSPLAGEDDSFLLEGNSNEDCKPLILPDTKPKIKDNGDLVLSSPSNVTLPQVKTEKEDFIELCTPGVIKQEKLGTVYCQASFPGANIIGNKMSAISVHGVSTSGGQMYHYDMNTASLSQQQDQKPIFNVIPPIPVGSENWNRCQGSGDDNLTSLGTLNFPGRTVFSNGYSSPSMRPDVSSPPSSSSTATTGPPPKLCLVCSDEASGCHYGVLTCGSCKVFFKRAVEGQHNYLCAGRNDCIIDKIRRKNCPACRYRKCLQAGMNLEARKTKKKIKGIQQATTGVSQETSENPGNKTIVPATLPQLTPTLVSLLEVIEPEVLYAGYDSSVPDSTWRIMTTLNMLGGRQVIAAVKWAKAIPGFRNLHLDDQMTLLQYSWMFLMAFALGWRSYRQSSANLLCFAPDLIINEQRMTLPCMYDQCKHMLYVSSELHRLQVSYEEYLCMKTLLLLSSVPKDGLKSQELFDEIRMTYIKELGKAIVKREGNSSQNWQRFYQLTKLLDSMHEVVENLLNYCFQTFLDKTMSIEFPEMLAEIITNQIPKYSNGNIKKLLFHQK
Cytochrome P450 2C19 (Homo sapiens), sequence (P33261 whole entry, looked up): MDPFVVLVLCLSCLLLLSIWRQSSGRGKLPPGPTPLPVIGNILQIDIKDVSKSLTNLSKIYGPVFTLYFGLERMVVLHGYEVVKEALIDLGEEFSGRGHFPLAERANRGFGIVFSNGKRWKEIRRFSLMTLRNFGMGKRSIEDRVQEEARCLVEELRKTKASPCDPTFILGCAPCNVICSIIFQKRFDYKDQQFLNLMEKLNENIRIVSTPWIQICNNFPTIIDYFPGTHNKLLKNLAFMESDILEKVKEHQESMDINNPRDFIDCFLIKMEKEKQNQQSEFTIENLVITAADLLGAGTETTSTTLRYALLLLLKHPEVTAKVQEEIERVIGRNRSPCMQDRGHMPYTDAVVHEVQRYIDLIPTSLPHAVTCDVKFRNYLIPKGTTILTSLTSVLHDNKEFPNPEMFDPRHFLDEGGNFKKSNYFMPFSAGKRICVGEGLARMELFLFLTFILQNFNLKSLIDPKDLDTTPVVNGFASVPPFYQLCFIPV

COc1cccc(Cn2c(=O)c(-c3cccs3)nc3cncnc32)c1
active: Potency [3] 5.01 µM | Potency [9] 2.51 µM | Potency [10] 5.01 µM | Potency [12] 5.01 µM
inactive: Potency [1] > 11.4 µM | activity change, negative = inhibition [2] -13.8% | activity change, negative = inhibition [4] -4.4% | activity, negative = inhibition [5] 0.799% | Potency [6] > 9.22 µM | Potency [7] > 46 µM | Potency [8] | Potency [11] | Potency [13] | Potency [14] | Potency [15] | outcome [16]

COc1ccc2[nH]cc(CCNc3cc(-c4cccnc4)ncn3)c2c1
active: Potency [3] 3.16 µM | Potency [10] 3.98 µM | Potency [13] 14.1 µM | Potency [14] 15.8 µM
inactive: Potency [1] > 11.4 µM | activity change, negative = inhibition [2] -10.1% | activity change, negative = inhibition [4] 15.6% | activity, negative = inhibition [5] -2.74% | Potency [6] > 46 µM | Potency [7] > 46 µM | Potency [17] | Potency [11] | Potency [15] | outcome [16]

CN1CCN(c2ncnc3ccc(-c4cccnc4)cc23)CC1
inactive: Potency [1] > 11.4 µM | activity change, negative = inhibition [2] -5.19% | activity change, negative = inhibition [4] 17% | activity, negative = inhibition [5] 2.81% | Potency [6] > 46 µM | Potency [7] > 46 µM | Potency [8] | Potency [17] | Potency [11] | activation [18] -3.4% | Potency [15] | outcome [16]
active: Potency [13] 12.6 µM | Potency [14] 14.1 µM

c1ccc(Nc2nc(-c3ccc4c(c3)OCO4)nc3ccccc23)cc1
inactive: activity change, negative = inhibition [2] -19.9% | activity change, negative = inhibition [4] -26.1% | activity, negative = inhibition [5] -2.81% | Potency [6] > 46 µM | Potency [7] > 46 µM | Potency [8] | Potency [11] | Potency [15] | outcome [16]
active: Potency [1] 9.63 µM | Potency [3] 1.26 µM | Potency [10] 5.01 µM | Potency [12] 3.16 µM | Potency [13] 28.2 µM | Potency [14] 31.6 µM

CC(=O)NCCNc1ncnc2ccc(-c3ccccc3C#N)cc12
inactive: Potency [1] > 11.4 µM | activity change, negative = inhibition [2] -5.09% | activity, negative = inhibition [5] 6.69% | Potency [6] > 46 µM | Potency [7] > 46 µM | Potency [8] | Potency [17] | Potency [15] | outcome [16]
active: Potency [3] 3.98 µM | Potency [13] 14.1 µM | Potency [14] 14.1 µM

Cc1ccccc1-c1cc(N2CCNCC2)ncn1
inactive: Potency [1] > 11.4 µM | activity change, negative = inhibition [2] 8.27% | activity change, negative = inhibition [4] 15.7% | activity, negative = inhibition [5] 8.55% | Potency [6] > 46 µM | Potency [7] > 46 µM | Potency [8] | Potency [17] | Potency [13] | Potency [14] | Potency [15] | outcome [16]
